# This is part of a sample that, as a whole, favours compounds with a hit. Of some 83,000 tested, about 20% had one in any assay.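 Single-dose data. Exposure time 48 hours. Values below 10 considered active.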 Active and inactive are the calls of the source.
# Assays:
# Experiment in all cases: NCI-60 one-dose screen, 48 h (100 = growth as untreated, 0 = no growth, -100 = all killed)
# Conditions in all cases: 10 µM unless noted
# NCI-H226 lung = tested on: NCI-H226 lung
# NCI-H322M lung = tested on: NCI-H322M lung
# NCI-H460 lung = tested on: NCI-H460 lung
# HOP-92 NSCLC = tested on: HOP-92 NSCLC
# NCI-H522 lung = tested on: NCI-H522 lung
# A549/ATCC NSCLC = tested on: A549/ATCC NSCLC
# 786-0 renal = tested on: 786-0 renal
# COLO 205 colon = tested on: COLO 205 colon
# HOP-62 NSCLC = tested on: HOP-62 NSCLC
Compound,growth (NCI-H226 lung),growth (NCI-H322M lung),growth (NCI-H460 lung),growth (HOP-92 NSCLC),growth (NCI-H522 lung),growth (A549/ATCC NSCLC),growth (786-0 renal),growth (COLO 205 colon),growth (HOP-62 NSCLC)
C=CC[n+]1cccc2c3ccccc3ccc21,58% (inactive),76.7% (inactive),23.2% (inactive),52.3% (inactive),27.1% (inactive),28.1% (inactive),66.2% (inactive),28.4% (inactive),–
COc1ccc2[nH]c(O)c(N=Nc3nc(-c4ccc(Cl)cc4)cs3)c2c1,-54.3% (active),12.8% (inactive),-31.4% (active),-38.8% (active),-26.4% (active),-60.8% (active),-86.6% (active),-76.9% (active),-26.6% (active)
O=C(N=Nc1c(O)[nH]c2ccc(Cl)cc12)c1ccc2nc(-c3ccc(Cl)cc3)[nH]c2c1,51.1% (inactive),31.4% (inactive),11.8% (inactive),-0.983% (active),-26.9% (active),41.5% (inactive),-72.6% (active),-17.6% (active),-37.9% (active)
